Most compounds without a hit are left out; they make up all but 11% or so of the library.
Sfp inh: Sfp phosphopantetheinyl transferase inhibition | Q9F4F7 | Biochemical Sfp PPTase activity, qHTS | Potency, µM, for inactives: largest response in the series, negative = inhibition, most hits filed as inhibitors | 310,000 tested, 3.5% active;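 also: the enzyme is Sfp with the accession as filed and its product quenches rhodamine fluorescence; potency is read from the fitted curve at half-maximal effect; 0% = enzyme reaction without inhibitor and -100% = no enzyme wells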
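Compounds were incubated with enzyme (final 15 nM) for 15 min at room temperature before substrate addition started the reaction. Fluorescence at 525 nm excitation, 598 nm emission was recorded immediately and after 30 minutes.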
Coupling enz: coupling enzyme interference in Giardia aldolase counter-screen | 290,000 tested, 0.67% active | coupling enzyme system counterscreen, AmpLite Red fluorescence | activity change, negative = inhibition, % at 58.2 µM, hits read low | AID 2472; in the data active = activity change below about -30%
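First, compound is pin-transferred into glyceraldehyde-3-phosphate coupling-enzyme reagent at 57.5 uM final and held 10 min at RT. Next, substrate, coupling system and AmpLite Red are added. After 20 min RT, fluorescence (525/598 nm) is read.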
G9a block: G9a (human) methyltransferase inhibition; 350,000 tested, 8.8% active; Potency, µM (top dose mostly 102 µM), for the others: at the top dose activity, negative = inhibition, most hits filed as inhibitors; G9a H3K9 monomethylation, AlphaScreen, 2 h; AID 504332; Q96KQ7; also: potency is read from the fitted curve at half-maximal effect; nearly all actives have a fitted effect of over 75% in size
Target sequence (Q96KQ7 913-1193 limits assumed): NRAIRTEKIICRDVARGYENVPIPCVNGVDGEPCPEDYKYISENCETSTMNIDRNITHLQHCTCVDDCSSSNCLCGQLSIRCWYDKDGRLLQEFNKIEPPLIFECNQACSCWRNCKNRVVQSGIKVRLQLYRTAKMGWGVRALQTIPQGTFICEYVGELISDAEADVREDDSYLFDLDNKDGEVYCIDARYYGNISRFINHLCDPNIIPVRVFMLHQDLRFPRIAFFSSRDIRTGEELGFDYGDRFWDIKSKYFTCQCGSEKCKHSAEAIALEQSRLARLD
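Quantitative HTS format: methyltransferase activity on a biotin-tagged H3K9 peptide is measured by AlphaScreen, using a rabbit anti-monomethyl-H3K9 antibody with streptavidin donor and anti-IgG acceptor beads. Final levels are 20 nM enzyme, 500 nM peptide, 20 uM SAM; 2 h RT.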
Tau FP inhib: inhibitors of human tau fibril formation | P10636 | K18 P301L tau heparin fibrillization, Alexa594 FP, 6 h | AID 1468 | Potency, µM (top dose mostly 57.7 µM), without a hit: at the top dose activity, negative = inhibition, most hits filed as inhibitors | 280,000 tested, 0.39% active; also: potency is read from the fitted curve at half-maximal effect; nearly all actives have a fitted effect of over 55% in size
Target sequence (P10636 561-689 P618L limits assumed): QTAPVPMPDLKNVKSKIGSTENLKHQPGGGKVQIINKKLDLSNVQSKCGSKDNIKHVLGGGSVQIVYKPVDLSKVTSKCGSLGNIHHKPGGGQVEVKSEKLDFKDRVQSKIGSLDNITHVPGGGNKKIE
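Human tau K18 […] P301L fragment, 15 uM unlabeled plus 0.24 uM Alexa 594-labeled tau (final), with compound and 20 uM heparin in 100 mM sodium acetate pH 7; 6 hr at 37 C, then Alexa 594 FP read.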
Tau fluor counter: counter-screen for tau fibril formation inhibitors. 280,000 tested, 0.93% active. tau K18 P301L Alexa594 fluorescence, heparin fibrillization. Potency, µM (top dose mostly 57.7 µM), without a hit: at the top dose activity change, negative = decrease; also: potency is read from the fitted curve at half-maximal effect; nearly all actives have a fitted effect of over 55% in size
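Human K18 P301L tau (15 uM unlabeled plus 0.24 uM Alexa 594-labeled, final) in 100 mM sodium acetate pH 7 was mixed with compound and 20 uM heparin and incubated 6 hr at 37 C.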
Tau fibril ThT: blocks human tau fibril formation measured by thioflavin T; Potency, µM (highest dose often 57.4 µM), for the others: at the top dose activity, negative = inhibition, hits mostly inhibitors; recombinant tau K18 P301L (four-repeat tau fragment), heparin-induced fibrillization, ThT fluorescence; AID 1460; 270,000 tested, 2.1% active; also: potency is read from the fitted curve at half-maximal effect; nearly all actives have a fitted effect of over 55% in size
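Recombinant human tau K18 fragment […] carrying P301L, 15 uM unlabeled plus 0.24 uM Alexa 594-labeled, was fibrillized with 20 uM heparin in 100 mM sodium acetate pH 7 for 6 hr at 37 C; 30 uM ThT fluorescence read after 1 hr.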
Active calls of the source: *; ! = not active in a repeat; [ ] = dose if it differs, or a comment. Unless noted, calls follow the shape of the dose curve; as a rule, active = well fitted curve in the direction sought with a large enough effect; inconclusive = small, poorly fitted or top-dose-only effect, or another doubt; inactive = no such curve, though single readings can be large; an effect the other way counts as inactive or inconclusive. Unless noted, % is scaled to controls: 0 for no effect and ±100 for the full control effect.

For COc1ccc(SCCc2ccncc2)cc1 the results were Sfp inh -20.8%, Coupling enz 4.0, G9a block 25.1µM*, Tau FP inhib -8.8%[2.34 µM], Tau fluor counter 14.5% and Tau fibril ThT 9.4%.
`CC(C)(C)OC(=O)N1Cc2ccccc2C[C@H]1C(=O)O` gave Sfp inh 9.6%, Coupling enz -8.6, G9a block 56.2µM*, Tau FP inhib 1.5%, Tau fluor counter 2.4% and Tau fibril ThT -4.4%.
For c1coc(C2Nc3cccc4cccc(c34)N2)c1 the results were Sfp inh 3.16µM*, Coupling enz -16.9, G9a block inconclusive, Tau FP inhib inconclusive, Tau fluor counter 7.94µM*[quencher] and Tau fibril ThT 11.2µM*.
`Cc1ccc(/C=N\NC(=O)CNC(=O)C23CC4CC(CC(C4)C2)C3)o1` gave Sfp inh 56.2µM* and G9a block -5.5%[12.7 µM].
`N#CCc1nc2ccc(S(=O)(=O)N3CCOCC3)cc2s1` gave Sfp inh -2.4%, Coupling enz 0.6, G9a block -28.6%, Tau FP inhib 0.9%, Tau fluor counter inconclusive and Tau fibril ThT inconclusive.
COC(=O)c1ccc(/C=C2\CCn3c2nc2cc(C(=O)O)ccc2c3=O)cc1 was read as Sfp inh 24.3%, Coupling enz -0.7 and G9a block 70.8µM*.
For CCC(=O)NCCCNc1nc2c(C)cccc2cc1C#N the results were Sfp inh inconclusive, Coupling enz -13.5, G9a block 35.5µM*, Tau FP inhib -5.4%, Tau fluor counter 6.0% and Tau fibril ThT 0.7%.
For CCOC(=O)C1(Cc2ccc(Cl)cc2)CCN(C(C)Cc2ccc(O)c(OC)c2)CC1 (stereo not drawn) the results were Sfp inh 14.9%, Coupling enz 1.0 and G9a block 12.7%.
Screening CCCCC(=O)Nc1nnc(C2=COCCO2)o1 returned Sfp inh inconclusive, Coupling enz 0.0, G9a block 50.1µM*, Tau FP inhib 0.7%, Tau fluor counter 0.6% and Tau fibril ThT -5.9%.
Screening O=C(CN1C(=O)CCc2cc(S(=O)(=O)N3CCOCC3)ccc21)NCc1ccc(Cl)cc1 returned G9a block 0.1%[12.7 µM], Tau FP inhib -1.8%, Tau fluor counter -4.9% and Tau fibril ThT 0.9%.
COc1cc(C)ccc1OCCOCCN(C)Cc1ccccc1 was read as Sfp inh -17.2%, Coupling enz 2.1, G9a block inconclusive, Tau FP inhib 0.0%, Tau fluor counter 7.5% and Tau fibril ThT 10.9%.
Screening CCOc1ccc(-c2nnc3ccc(SCC(=O)N4CCCCC4)nn23)cc1 returned Sfp inh 13.5%, Coupling enz -0.8, G9a block 35.5µM*, Tau FP inhib -5.2%, Tau fluor counter -0.3% and Tau fibril ThT -1.6%.
COc1ccc(-c2csc(NC(=O)c3ccccc3NS(=O)(=O)c3ccc(F)c(F)c3)n2)cc1 was read as Sfp inh -5.2%, Coupling enz -0.6, G9a block -36.7%[12.7 µM], Tau FP inhib inconclusive, Tau fluor counter inconclusive and Tau fibril ThT 22.4µM*.
Cc1ccccc1C(OCCN(C)C)c1ccccc1 (stereo not drawn) was read as Sfp inh 14.1%, Coupling enz 1.4, G9a block 39.8µM*!, Tau FP inhib 2.0%, Tau fluor counter -8.4% and Tau fibril ThT -7.8%.
Screening C=CCNC(=S)NNc1nc2c(c(=O)[nH]1)C1(CCCC1)Cc1ccccc1-2 returned Sfp inh inconclusive, Coupling enz -4.8, G9a block inconclusive, Tau FP inhib -5.7%, Tau fluor counter inconclusive and Tau fibril ThT -8.0%.
`COc1ccccc1Cc1nc2ccccc2n1S(=O)(=O)c1ccc(Cl)cc1` gave Sfp inh 6.6%, Coupling enz -3.1, G9a block 25.1µM*, Tau FP inhib 0.4%, Tau fluor counter -12.1% and Tau fibril ThT -11.2%.
Screening Cn1cc(-c2cc3n(n2)CCC(=O)N3CC(=O)NCc2ccccc2)c2ccccc21 returned G9a block 2.8%[59 µM], Tau FP inhib -0.3%, Tau fluor counter -23.8% and Tau fibril ThT -8.6%.
`O=C(c1noc2c1CCCCC2)N1CCN(c2ccc(Cl)cc2)CC1` gave G9a block -3.1%[59 µM], Tau FP inhib 2.7%, Tau fluor counter -19.4% and Tau fibril ThT inconclusive.
`CCOC(=O)c1c(C)[nH]sc1=S` gave Sfp inh inconclusive, Coupling enz -1.9, G9a block 3.55µM*, Tau FP inhib 1.1%, Tau fluor counter -1.7% and Tau fibril ThT -7.8%.
COC(=O)C(CC(=O)c1ccc(C)cc1)n1cccn1 (stereo not drawn) was read as Sfp inh 22.1%, Coupling enz -1.0 and G9a block 15.2%.
For COc1cccc(C2/C(=C(\O)c3ccc4c(c3)OCCO4)C(=O)C(=O)N2CC2CCCO2)c1 (stereo not drawn) the results were Sfp inh 3.0% and G9a block inconclusive.
For CCCn1ccc2c(OCC(=O)Nc3ccccc3C(=O)OCC)cccc2c1=O the results were G9a block -1.5%[59 µM], Tau FP inhib -7.7%, Tau fluor counter -15.2% and Tau fibril ThT -15.8%.
Screening Cc1ccc(NCC(O)C(O)C(O)CO)c(N=Nc2ccccc2)c1C (stereo not drawn) returned Sfp inh 2.4%, Coupling enz -3.9, G9a block -44.8%[12.7 µM], Tau FP inhib 9.7%, Tau fluor counter 12.6µM*[quencher] and Tau fibril ThT 2.51µM*.
Screening O=C(N/N=C1/C[C@@H](O)[C@@H](O)[C@@H]2[C@@H]3C(=O)N(C[C@@H]4CCCO4)C(=O)[C@H]3CC[C@@H]12)OCc1ccccc1 returned Sfp inh 4.6%, Coupling enz 2.6, Tau FP inhib -7.9%[11.6 µM], Tau fluor counter -10.5%[11.6 µM] and Tau fibril ThT -0.3%[11.5 µM].
`CSc1nnc(SCC(=O)NC(=O)c2ccccc2)s1` gave G9a block 44.7µM*.
For CC(=O)Nc1cccc(NC(=O)CSc2nnc(Cc3cccn3C)n2CCc2ccccc2)c1 the results were Sfp inh 2.7%, Coupling enz 5.1, G9a block 50.1µM*, Tau FP inhib -2.9%, Tau fluor counter -12.2% and Tau fibril ThT -1.1%.
CCOC(=O)/C(=N\Nc1cc(C(F)(F)F)ccc1Cl)N(CC)CC was read as Sfp inh 13.5%, Coupling enz -4.6, G9a block 3.55µM*, Tau FP inhib -7.7%, Tau fluor counter inconclusive and Tau fibril ThT -19.5%.
COc1cccc(CNC(=O)CCn2c(=O)c3cccn3c3cccnc32)c1OC was read as G9a block -3.9%[59 µM], Tau FP inhib 3.7%, Tau fluor counter 3.5% and Tau fibril ThT 2.3%.
COc1ccc(CCNC(=O)C(=O)NCC(c2ccco2)S(=O)(=O)c2cccs2)cc1 (stereo not drawn) was read as G9a block -3.2%[59 µM], Tau FP inhib -11.3%, Tau fluor counter -18.4% and Tau fibril ThT -12.9%.
Screening Cc1cc2c3c(c1)C(C)CC(C)(C)N3C(=O)C2=O (stereo not drawn) returned Sfp inh 0.2%, Coupling enz -2.1, Tau FP inhib 2.6%, Tau fluor counter -3.2% and Tau fibril ThT inconclusive.
For CCOc1ccc(-n2c(SCC(=O)Nc3ccc4c(c3)OCCO4)nc3c([nH]c4ccccc43)c2=O)cc1 the results were G9a block 15.3%[59 µM], Tau FP inhib -18.2%, Tau fluor counter inconclusive and Tau fibril ThT -3.1%.
